# In PubChem BioAssay:
# Active and inactive are the calls of the source.
# Key:
# [1] = compound effects on lung adenocarcinoma cell viability – A549, calcein-AM fluorescence, 48 h, basal, profiling panel (AID 1162); settings: higher = more signal
# [2] = compound effects on differentiated 3T3-L1 adipocyte viability – cell-based, 3T3-L1 adipocytes, calcein-AM fluorescence, 48 h, basal, profiling panel (AID 1163); settings: 3T3-L1 adipocytes viability, higher = more signal
# [3] = compound effects on hepatocellular carcinoma cell viability – HepG2, calcein-AM fluorescence, 48 h, basal, profiling panel (AID 1164); settings: higher = more signal
# [4] = compound effects on multiple myeloma cell viability – MM1S, calcein-AM fluorescence, 48 h, basal, profiling panel (AID 1165); settings: higher = more signal;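 further: viability of MM1S multiple myeloma cells under basal unstimulated conditions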
# [5] = calcein-AM signal in unstimulated myeloma cells – cell-based, calcein-AM fluorescence, 48 h, PK04 Diversity Set, profiling panel (AID 1166); settings: RPMI8226 myeloma viability, higher = more signal;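 further: cells grown under basal conditions without added stimulus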
# [6] = JC-1 mitochondrial signal, unstimulated HepG2 cells – cell-based, JC-1 fluorescence, 24 h, 100 nL compound, profiling panel (AID 1167); settings: HepG2 mitochondrial potential, higher = more signal
# [7] = JC-1 mitochondrial signal, unstimulated adipocytes – cell-based, JC-1 fluorescence, 3T3-L1 adipocytes, 24 h, 100 nL compound, profiling panel (AID 1168); settings: JC-1 mitochondrial fluorescence, higher = more signal, called active from +8 up or from −8 down
# [8] = JC-1 mitochondrial signal, unstimulated myeloma cells – cell-based, JC-1 fluorescence, RPMI8226, 24 h, 100 nL compound, profiling panel (AID 1169); settings: JC-1 mitochondrial potential fluorescence, higher = more signal
# [9] = JC-1 mitochondrial signal, unstimulated MM1S myeloma – cell-based, JC-1 fluorescence, 24 h, 100 nL compound, profiling panel (AID 1170); settings: MM1S mitochondrial potential, higher = more signal
# [10] = resazurin metabolic signal in A549 cells – cell-based, resazurin fluorescence, 24 h, PK04 Diversity Set, profiling panel (AID 1171); settings: A549 viability, higher = more signal, called active from +8 up or from −8 down
# Further: test concentration not given here.
Structure (SMILES),z-score [1],z-score [2],z-score [3],z-score [4],z-score [5],z-score [6],z-score [7],z-score [8],z-score [9],z-score [10]
C[N+](C)(C)CCCC[C@@H]1NC(=O)[C@H]2C[C@@H](C(=O)NCCCCCCNC(=O)CS)[C@@H](c3cccc(OCCO)c3)N2C1=O,-1.42,-0.132,-0.153,0.0157,-0.682,0.325,0.0973 (inactive),-0.277,-0.326,-0.257 (inactive)
C=C(C)[C@@H]1CC=C(C(O)C2C=CC3C(=O)N(C)C(=O)C3N2Nc2ccccc2)CC1 (stereo not given in full),-0.889,-1.16,-0.651,-1.36,0.0835,-0.9,4.5 (inactive),-0.334,-0.0333,0.392 (inactive)
CC(C)N1C(=O)[C@@]2(Cc3ccccc31)c1ccccc1C(=O)N(Cc1ccccc1Cl)[C@H]2c1ccc(CO)cc1,1.02,-0.24,-0.921,-1.58,-0.238,0.407,0.111 (inactive),0.115,-1.76,0.458 (inactive)
CCOC(=O)C[C@H]1[C@H](OC(=O)c2ccc(-c3ccccc3)cc2)[C@@H](NC(=O)Cc2ccc(OC)cc2)c2cc(OCCCO)ccc2N1C(=O)c1ccccc1,-0.137,0.533,-0.42,0.57,-0.432,1.37,-1.03 (inactive),0.0293,-0.102,-0.657 (inactive)
COC(=O)[C@@]1(Cc2ccc(OC)cc2)[C@H]2c3cc(C(=O)N4CCCC4)n(CCN4CNCC4=O)c3C[C@H]2CN1C(=O)c1ccccc1,-0.215,0.0334,-0.137,-0.105,-2.17,0.696,-0.514 (inactive),-0.429,-0.162,-0.936 (inactive)
COc1cc(C(O)C2C=CC3C(=O)NC(=O)C3N2Nc2ccccn2)cc(OC)c1OC (stereo not given),-0.928,-0.66,-1.31,-0.494,0.611,-1.2,-0.524 (inactive),-0.0982,-0.0424,-0.706 (inactive)
C=CCNC(=O)[C@H]1[C@@H]2C(=O)O[C@@H](c3ccccc3)[C@@H](c3ccccc3)N2[C@@H](c2ccccc2OCCO)[C@]12C(=O)Nc1ccc(C#CCCO)cc12,0.126,1.04,-0.543,-2.03,-1.91,-0.651,-0.936 (inactive),-0.953,-0.31,-0.685 (inactive)
COCC(=C=CC[C@@H](O)c1cccc(OCCO)c1)C[C@@H](O)c1ccccn1,0.492,-0.0288,-0.112,0.265,-0.51,0.00274,0.613 (inactive),0.00702,-0.0149,0.391 (inactive)
NC(=O)NCC#Cc1ccc2c(c1)[C@]1(C(=O)N2)[C@H](c2ccccc2OCCO)N2[C@H](c3ccccc3)[C@H](c3ccccc3)OC(=O)[C@H]2[C@@H]1C(=O)Nc1nc2ccccc2s1,0.334,0.226,-0.126,0.0225,-0.048,-2.78,2.99 (inactive),-0.885,-1.73,0.659 (inactive)
O=C1O[C@@H](c2ccccc2)[C@@H](c2ccccc2)N2[C@@H](c3ccccc3OCCO)[C@]3(C(=O)Nc4ccccc43)[C@@H](C(=O)Nc3nc4ccccc4s3)[C@H]12,-2.12,1.18,-1.98,-3.17,-4.44,-2.85,3.87 (inactive),-1.3,-1.54,-1.52 (inactive)
Cc1ccc(S[C@]2(C(=O)O)CC(=O)N(C(C)C)[C@@H]2c2ccc(CO)cc2I)cc1,2.14,0.827,1.65,-2.36,-0.902,0.0957,-0.386 (inactive),-0.527,-0.56,0.667 (inactive)
C=CCN1C(=O)[C@@]2(CC=C)N=C(c3ccc(OCCCO)cc3)O[C@H]2c2ccccc21,0.248,1.68,-0.515,-3.41,-3.72,1.62,2.61 (inactive),-1.02,-2.1,-2.08 (inactive)
CC(C)N1C(=O)c2ccccc2[C@](C)(C(=O)NCCN2CCOCC2)[C@@H]1c1ccc(CO)cc1,-0.291,-0.748,0.458,-1.69,0.0409,0.916,-0.537 (inactive),1,-0.0545,0.0569 (inactive)
C=C(COC)/C(=C/C[C@H](OC(C)=O)c1ccc(CO)o1)c1cc(C(=O)OC)ccc1OC,-0.588,0.635,-0.603,-0.659,-0.0381,-0.527,-0.29 (inactive),-0.0437,0.000891,-0.369 (inactive)
CCCC[C@@H]1C[C@H]1[C@@H](NC(=O)c1ccco1)c1ccc(-c2ccccc2)cc1,-0.359,0.222,-1.05,-0.15,-1.03,-1.07,-0.168 (inactive),-0.0532,0.0163,-1.04 (inactive)
CCCc1cc2c(n1Cc1cc(F)cc(F)c1)C(C)C1CN(C(=O)c3ccccc3)C(C)(C(=O)OC)C21 (stereo not given),-0.679,0.149,-0.237,-1.7,-4.39,2.5,-1.98 (inactive),-0.904,-1.79,-0.675 (inactive)
COc1cc2c(cc1OC)CN(C(=O)[C@@H]1[C@H]3C(=O)O[C@H](c4ccccc4)[C@H](c4ccccc4)N3[C@H](c3ccc(O)cc3)[C@@]13C(=O)Nc1ccccc13)CC2,1.62,1.45,1.01,0.0197,-1.62,-0.574,0.382 (inactive),-1.08,-0.404,1.6 (inactive)
C=CCOC(=O)[C@H]1[C@@H]2C(=O)O[C@@H](c3ccccc3)[C@@H](c3ccccc3)N2[C@@H](c2ccc(OCCOC(=O)[C@H]3C[C@H]4C(=O)N[C@@H](CCCCNC(C)=O)C(=O)N4[C@H]3c3ccc(O)cc3)cc2)[C@]12C(=O)Nc1ccc(I)cc12,-0.143,-0.0346,-0.251,-2.94,-2.69,1.46,0.585 (inactive),-0.538,-1.44,0.974 (inactive)
C[N+](C)(C)CCCCNC(=O)[C@H]1C[C@H]2C(=O)N3CCC[C@H]3C(=O)N2[C@H]1c1cccc(OCCO)c1,-0.591,-0.682,-0.545,0.129,0.157,-0.901,-0.186 (inactive),-0.0988,-0.193,-0.699 (inactive)
C=C[C@@H](COC(=O)OC(C)(C)C)N(Cc1ccc(OC)cc1)S(=O)(=O)c1ccc(Br)cc1,1.39,0.332,-0.002,-3.08,-1.36,-0.997,-0.239 (inactive),-0.525,0.101,1.74 (inactive)
COc1ccc(/C=C/C=O)cc1,0.637,-0.243,0.0562,0.418,-1.22,0.555,0.754 (inactive),-0.464,-0.0737,-0.925 (inactive)
COCCCNC(=O)[C@]1(CCC(=O)OC(C)(C)C)N=C(c2ccc(OCCCO)cc2)O[C@@H]1c1ccccc1CN=[N+]=[N-],-0.651,-0.579,-0.421,-0.658,0.338,-0.255,-0.2 (inactive),-0.315,-0.272,0.743 (inactive)
COC(=O)[C@@]1(Cc2ccc(OC)cc2)[C@H]2c3cc(C(=O)N(C)C)n(Cc4ccccn4)c3C[C@H]2CN1C(=O)c1ccccc1,-0.865,0.626,-0.319,-0.684,-1.31,2.05,-1.46 (inactive),0.155,0.016,-0.793 (inactive)
C=CCOC(=O)[C@H]1[C@@H]2C(=O)O[C@@H](c3ccccc3)[C@@H](c3ccccc3)N2[C@@H](c2ccc(OCCOC(=O)[C@@H]3C[C@@H]4C(=O)N[C@@H](CCCCNC(C)=O)C(=O)N4[C@@H]3c3ccc(O)cc3)cc2)[C@]12C(=O)Nc1ccccc12,-0.41,1.85,-0.578,-0.0774,-0.133,-1.7,0.703 (inactive),-0.611,-0.95,-1.57 (inactive)
CC(C)C(CO)N1C(=O)[C@@H]2C3C(=O)OCCC/C=C\[C@H]3OC23C=CCN(CCN2CCOCC2)C(=O)[C@@H]13 (stereo not given in full),1.12,-0.453,-0.66,0.171,-0.378,-0.936,-0.173 (inactive),-0.759,-0.359,-0.702 (inactive)
Oc1ccc2cc[n+](Cc3sc4ccccc4c3Cl)cc2c1,-0.66,0.552,-0.934,0.241,-1.86,-1.4,-0.0649 (inactive),0.376,1.78,-0.655 (inactive)
O=C1C[C@@](C(=O)NCCN2CCOCC2)(c2ccc([N+](=O)[O-])cc2)[C@@H](c2ccc(CO)cc2I)N1CC12CC3CC(CC(C3)C1)C2,-4.03,0.546,-5.11,-3.86,-4.39,-2.72,0.981 (inactive),-0.93,-2.17,-4.83 (inactive)
COC(=O)C(CC#Cc1ccc2c(c1)[C@]1(C(=O)N2)[C@H](c2ccc(OCCO)cc2)N2[C@H](c3ccccc3)[C@H](c3ccccc3)OC(=O)[C@H]2[C@@H]1C(=O)Nc1nc2ccccc2s1)C(=O)OC,0.214,0.368,0.94,-2.56,-2.73,-2.98,1.67 (inactive),-1.11,-1.29,0.84 (inactive)
[N-]=[N+]=Nc1ccccc1[C@H]1OC(c2ccc(OCCCO)cc2)=N[C@@]1(CCS(=O)(=O)c1ccccc1)C(=O)NCC(O)CO (stereo not given in full),-0.0714,0.638,0.0911,-0.826,0.395,-1.16,-0.22 (inactive),0.311,-0.0714,0.859 (inactive)
